This is a sample that favours compounds with a hit; in the whole collection about 1.1% have one here.
HTR5A ag: HTR5A agonists in luminescence cell assay, primary screen, counter-screen for OPRM1-OPRD1 heterodimer agonist project, full-deck HTS; cell-based; activation, % at 9.3 µM; 340,000 compounds, 0.61% hits; AID 504692, 2011; in the data active = activation mostly above about 9.5%, no sharp cut-off; inactive = mostly below about 7.6%;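 also: 0% = cells with vehicle only and 100% = reference agonist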
Target sequence (P47898 whole entry, looked up): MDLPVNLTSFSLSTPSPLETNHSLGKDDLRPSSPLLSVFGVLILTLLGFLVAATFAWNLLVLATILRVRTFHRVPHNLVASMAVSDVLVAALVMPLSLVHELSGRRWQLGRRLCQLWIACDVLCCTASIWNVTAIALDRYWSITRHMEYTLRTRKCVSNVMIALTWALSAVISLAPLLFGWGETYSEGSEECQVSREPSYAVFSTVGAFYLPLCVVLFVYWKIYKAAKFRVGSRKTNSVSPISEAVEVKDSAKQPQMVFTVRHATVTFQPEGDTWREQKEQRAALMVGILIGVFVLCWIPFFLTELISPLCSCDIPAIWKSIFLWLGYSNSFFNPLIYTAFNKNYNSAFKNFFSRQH
MOR-DOR ag-1: agonists of OPRM1-OPRD1 heterodimerization, primary screen, cell-based, luminescence | Mu-type opioid receptor (Homo sapiens) + Delta-type opioid receptor (Homo sapiens), … | cells | 340,000 compounds, 0.3% hits | AID 504326, 2011 | activation, % at 9.3 µM;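 also: 0% = vehicle-treated cells and 100% = reference agonist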
HTR5A inv ctr: HTR5A inverse agonists in luminescence cell assay, primary screen, counter-screen for OPRM1-OPRD1 heterodimer inverse agonist project, full-deck HTS | 340,000 compounds, 0.083% hits | HTR5A cell line, inverse agonism | 5-hydroxytryptamine receptor 5A (Homo sapiens), P47898 | inhibition, % at 9.3 µM; in the data active = inhibition mostly above about 23%, no sharp cut-off; inactive = mostly below about 18%;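 also: 0% = cells with DMSO and 100% = no-cell wells with DMSO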
OPRM1-OPRD1 inv: inverse agonists of MOR-DOR heterodimerization, primary screen, cell-based, luminescence; Mu-type opioid receptor (Homo sapiens) + Delta-type opioid receptor (Homo sapiens), …; cell-based MOR-DOR heterodimer luminescence, inverse agonism; inhibition, % at 9.3 µM; 340,000 compounds, 0.21% hits; AID 504357, 2011; in the data active = inhibition above about 22%, passing the limit was not always enough;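 also: 0% = cells with DMSO and 100% = wells without cells with DMSO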
MOR-DOR ag-2: OPRM1-OPRD1 heterodimerization promoters, counter-screen for HTR5A agonist project, cell-based, luminescence; shares compounds with HTR5A ag; U2OS counter-screen cells, complementation luminescence, 3 h; activation, % at 9.3 µM; 800 compounds, 13% hits
HTR5A ag confirm: HTR5A agonists, retest of hits, confirmation, cell-based, luminescence | shares compounds with HTR5A ag | HTR5A agonist cell assay | activation, % at 9.3 µM | 800 compounds, 17% hits; in the data active = activation above about 17%;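 also: 0% = cells with vehicle only and 100% = full reference agonist response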
Active calls of the source: *; nt = no result given. Rule as the data show it, unless noted: active = activation above about 18%; inactive = the rest.

SMILES	HTR5A ag	MOR-DOR ag-1	HTR5A inv ctr	OPRM1-OPRD1 inv	MOR-DOR ag-2	HTR5A ag confirm
CC1(OC(=O)CCc2ccccc2)C(=O)C=C2C=C(c3ccc(C#N)cc3)N(CCc3c[nH]c4ccccc34)C=C2C1=O (stereo not given)	20.0*	6.9	-32.2	-38.6	4.8	6.2
CCn1ncc(/C=N\NC(=O)c2csc3ccccc23)c1C	18.2*	-2.7	-71.1	15.7	49.4*	-3.9
Cc1cc(N2CCN(C(=O)/C=C/C(=O)O)CC2)c2ccccc2n1	15.2*	1.0	-55.7	-5.3	1.4	-0.2
O=S(=O)(NCc1ccc(F)cc1)c1cccc(S(=O)(=O)N2CCOCC2)c1	19.6*	4.2	-51.5	-26.6	0.7	-0.5
COC(=O)C1=C(C)N(CCc2c[nH]c3ccc(OC)cc23)C(=O)C1	17.1*	0.7	-32.0	-3.2	3.0	42.0*
COc1cc(OC)cc(C(=O)N[C@H](C(=O)OCC(=O)N2CCN(S(=O)(=O)c3ccc(C)cc3)CC2)C(C)C)c1	3.0	-0.3	-3.1	1.0	nt	nt
COc1ccccc1C(CNC(=O)c1cccc(S(=O)(=O)Nc2ccc(F)cc2)c1)N1CCCC1 (stereo not given)	64.9*	-2.1	-189.4	7.8	-2.6	0.4
CCOc1ccc(S(=O)(=O)Nc2ccc(Cl)cn2)c(C)c1C	1.1	2.8	-3.1	-12.2	nt	nt
C=C1CCc2c([nH]c3ccc(OCC(C)C)cc23)C1=O	22.2*	5.0	-81.2	-25.8	8.5	13.6
Cc1onc(-c2ccccc2Cl)c1C(=O)Nc1ccc(Br)cc1	5.2	3.4	-8.2	-24.1	nt	nt
Cc1cccc(NC(=O)c2cc(NC(=O)c3ccco3)ccc2N2CCCCC2)c1	1.7	-1.8	-18.7	8.9	nt	nt
Cc1ccc2ccccc2c1NC(=O)c1ccco1	4.8	-3.7	-18.1	18.4	nt	nt
Cc1ccc2c(c1)C(=O)C(=O)N2CCCOc1ccccc1C	4.0	-3.9	-13.3	19.5	nt	nt
COc1ccc(-c2cc(C(=O)OCC(=O)c3ccc(C)c([N+](=O)[O-])c3)c3ccccc3n2)cc1	-0.8	-2.3	-26.3	12.1	nt	nt
CN(Cc1ccccc1)S(=O)(=O)c1ccc2c(c1)n(C)c(=O)n2C	16.1*	6.2	-56.9	-33.5	0.3	-1.3
Cc1ccc2c(NC(=S)NC(=O)c3ccccc3)cccc2n1	4.7	-7.2	16.1	23.6	nt	nt
Cc1[nH]n(-c2ccc([N+](=O)[O-])cc2)c(=O)c1C=NCCc1c[nH]c2ccccc12	34.3*	0.9	-100.5	-4.6	2.6	9.8
Cc1cccc(NC(=S)N(CCN(C)C)C(C)c2cccnc2)c1 (stereo not given)	-3.3	-0.6	24.2	3.1	nt	nt
O=C(NCCc1ccccn1)c1ccc(OC2CCN(CCc3ccccc3)CC2)cc1	1.1	15.1	-1.6	-78.6	nt	nt
CCOc1ccc(NC(=O)Nc2cc(C(=O)O)ccc2N2CC3CC(C2)c2cccc(=O)n2C3)cc1 (stereo not given)	0.0	-1.0	-49.8	5.4	nt	nt
COc1cc(CNCCNC(=O)c2nonc2N)ccc1OCc1ccc(Cl)cc1	3.0	0.3	-7.8	-1.3	nt	nt
COc1ccc(S(=O)(=O)N2CCOCC2)cc1NC(=O)CCOc1ccc(C(C)(C)C)cc1	-2.1	0.8	6.1	-5.2	nt	nt
COCCCNc1oc(/C=C/c2ccccc2)nc1C#N	-0.8	-1.0	2.8	4.8	nt	nt
CCOc1ccc(N2C(=O)CC(Sc3ccccc3C(=O)O)C2=O)c([N+](=O)[O-])c1 (stereo not given)	1.4	-2.3	-4.0	10.7	nt	nt
N#Cc1ccc(OCC(=O)N2CCN(c3ccc(C(F)(F)F)cn3)CC2)cc1	18.6*	-0.1	-5.7	0.5	-0.6	-2.0
SMILES	HTR5A ag	MOR-DOR ag-1	HTR5A inv ctr	OPRM1-OPRD1 inv	MOR-DOR ag-2	HTR5A ag confirm
O=C(N/N=C/c1cccc(O)c1)c1csc2ccccc12	0.7	2.7	12.6	-11.4	nt	nt
Cc1cc(Cl)ccc1OCCCC(=O)OCC(=O)Nc1cccc(S(N)(=O)=O)c1	4.5	1.0	2.3	-3.8	nt	nt
Cc1ccc(C(=O)N/C(=C\c2cccs2)C(=O)NCCc2c[nH]c3ccccc23)cc1C	18.5*	-3.4	-44.2	16.4	2.3	38.5*
CN1C[C@H](C(=O)NC2(C)OC3(O)[C@@H]4CCCN4C(=O)[C@H](Cc4ccccc4)N3C2=O)CC2c3cccc4[nH]cc(c34)C[C@H]21 (stereo not given in full)	32.2*	1.8	-115.2	-9.5	5.1	63.4*
Cc1occc1-c1nnc(SCC(=O)NC2CCC(C)CC2)o1 (stereo not given)	3.9	-0.7	-10.8	3.1	nt	nt
COc1ccc(NC(=O)CSc2c3c(nc4cc(Cl)ccc24)CCCC3)cc1OC	-5.2	0.7	13.9	-4.2	nt	nt
COc1ccc(C2=NN(CN3C(=O)C(=O)c4ccccc43)C(c3ccc(Br)cc3)C2)cc1 (stereo not given)	-2.6	-3.8	-8.5	20.8	nt	nt
C=C1C(=O)OC2CC1C(O)CC(C)=CCCC(C)=CC(O)CC2C (stereo not given)	18.4*	-0.9	-70.6	4.0	-1.8	-4.0
CC1CN(c2ccccc2)CCN1C(=O)c1cc(COc2c(F)cccc2F)on1 (stereo not given)	14.5*	-1.7	4.0	9.0	0.1	86.6*
CCc1ccc(/C=C/C(=O)c2cc(Br)ccc(=O)c2O)cc1	17.4*	5.8	4.8	-33.3	42.4*	4.7
COc1ccccc1NC(=O)CCN1CCN(Cc2ccccc2)CC1	20.7*	0.9	-54.3	-5.9	1.9	4.0
O=C(N/N=C/c1ccco1)c1cccc(NC(=O)c2cccc(Cl)c2)c1	23.5*	-3.0	-63.0	15.8	25.5*	13.1
CCOc1ccc(N2CC(C(=O)NCCc3c[nH]c4ccc(OC)cc34)CC2=O)cc1 (stereo not given)	20.0*	2.1	-59.4	-16.6	0.3	-0.4
COc1ccc([N+](=O)[O-])cc1NS(=O)(=O)c1cccc(C(=O)O)c1	-3.5	-3.1	20.0	15.9	nt	nt
CC1CN(CCc2ccccc2)c2nc3c(c(=O)n(C)c(=O)n3C)n2C1 (stereo not given)	-1.1	-3.0	4.4	16.2	nt	nt
CC(=O)Nc1ccc(S(=O)(=O)Nc2cccc3cccnc23)cc1	-8.1	-4.7	19.5	26.0	nt	nt
O=C(CSc1n[nH]c(-c2ccco2)n1)Nc1sc2c(c1C(=O)Nc1ccccc1)CCCC2	18.5*	1.0	-29.7	-5.6	2.6	3.9
CC(=O)c1ccccc1C(=O)N1CCCC(C(=O)c2ccc(C(F)(F)F)cc2)C1 (stereo not given)	1.0	-1.9	7.5	10.1	nt	nt
COc1cc(C(=O)O)ccc1OCc1ccncc1	15.9*	-1.8	-1.2	9.8	-0.4	0.0
NC1=NC(=O)/C(=C/c2cn(Cc3ccccc3)c3ccccc23)S1	16.4*	4.0	-18.8	-20.5	0.6	16.7*
C[C@@H](NC(=O)c1nc[nH]c1C(=O)NCC(=O)OCc1ccccc1)c1ccccc1	23.9*	0.6	-64.4	-3.5	3.1	2.4
CCOc1ccc(S(=O)(=O)N2CN3CCN(C3)C2)cc1	2.2	-1.7	-14.3	9.5	nt	nt

From PubChem BioAssay
